Bioassay records: PubChem BioAssay, National Center for Advancing Translational Sciences (NCATS)
Sampled rows, rich in hits. Any-hit rate of the full collection: about 3.8%.
ATXN viability – Viability Counterscreen for Primary qHTS for Inhibitors of ATXN expression; S2 cells (HEK-293 line with an ATXN2-luciferase reporter) viability, CellTiter-Fluor protease fluorescence, 24 h; AID 651635, 2014; 400,000 tested, 0.49% active; Potency, µM (series often up to 56.7 µM), actives largely listed as cytotoxic; note: nearly all actives have a fitted effect of over 40% in size
TGFb inhibitor – qHTS for Inhibitors of TGF-b. HepG2 CAGA-GFP TGF-b/SMAD3 reporter, GFP fluorescence, 18 h; TGF-beta stimulated, 500 pg/mL final. Potency, µM (top dose mostly 46.1 µM), inactives show at the top dose activity, negative = inhibition, hits mostly inhibitors. 410,000 tested, 1.2% active. AID 588855, 2011; note: % is set by controls: 0 for no effect and ±100 for the full control effect; nearly all actives have a fitted effect of over 65% in size
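GFP signal (ex488/em500-530) from TGF-beta-stimulated HEPG2 CAGA-GFP cells, 500 pg/mL final, 18 h at 37 degrees C in DMEM plus 1% FBS, normalized to unstimulated and DMSO-stimulated controls.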
HepG2 tox – qHTS for Inhibitors of TGF-b: Cytotox Counterscreen. Potency, µM (doses to about 46.1 µM), inactives show at the highest dose activity change, negative = cytotoxicity, actives largely listed as cytotoxic. AID 588856, 2011. HepG2 CAGA-GFP viability, ATP luminescence, 18 h. 410,000 tested, 0.76% active
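CellTiter-Glo luminescence gave cytotoxicity after 18 hours at 37 degrees C. The cells were HepG2 CAGA-GFP in 1% FBS DMEM, stimulated with 500 pg/mL TGF-beta after compound addition. %Activity was normalised to no-cell wells (complete cell-killing) and DMSO (no toxicity), and curves were fitted and classified.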
HT1080 IDH1KD tx – qHTS for induction of synthetic lethality in tumor cells producing 2HG: qHTS for the HT-1080-IDH1KD cell line; HT-1080 IDH1 knockdown viability, ATP luminescence, 48 h; Potency, µM (series often up to 46.1 µM), without a hit: top-dose activity, negative = toxicity, usual class: cytotoxic; 360,000 tested, 2% active;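 note: 0% = DMSO wells and -100% = cell-free medium wells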
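CellTiter-Glo luminescence after 48 h compound exposure at 37 degrees C of IDH1-knockdown HT-1080 cells in 5% FBS RPMI. %Activity scaled between DMSO wells and cell-free media wells, with curves fitted and assigned curve classes.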
HT1080-NT tox – qHTS for induction of synthetic lethality in tumor cells producing 2HG: qHTS for the HT-1080-NT fibrosarcoma cell line | HT-1080-NT fibrosarcoma viability, CellTiter-Glo ATP luminescence, 48 h | Potency, µM (top dose mostly 46.1 µM), inactives show at the highest dose activity, negative = less viability, most hits filed as cytotoxic | 360,000 tested, 1.6% active;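 note: NT is the 2HG producing partner of a matched IDH1 knockdown line; 0% = DMSO-treated cells and -100% = media-only wells without cells; nearly all actives have a fitted effect of over 55% in size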
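Viability by CellTiter-Glo luminescence after 48 h compound exposure at 37C of HT-1080-NT cells (750/well, RPMI, 5% FBS). % activity scaled between DMSO wells and medium-only wells, then curve-fitted and categorized by curve class.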
ATXN2 expr inh – Primary qHTS for Inhibitors of ATXN expression; HEK-293 ATXN2-luciferase reporter, luminescence, 24 h; Potency, µM (doses to about 57 µM), inactives show top-dose activity change, negative = inhibition, hits mostly inhibitors; 360,000 tested, 0.72% active; note: % is set by controls: 0 for no effect and ±100 for the full control effect; nearly all actives have a fitted effect of over 55% in size
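qHTS (up to 57 uM final) was run with 24 h compound exposure of reporter cells at 37 °C. Each well was multiplexed: SteadyGlo luminescence measured ATXN2-luciferase expression after a fluorogenic Gly-Phe-AFC viability readout (25 uM final).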
An asterisk follows results filed as active; i = inactive; ? = inconclusive; / = no result shown. Calls come from the whole dose curve; as a rule, active = well fitted curve in the direction sought with a large enough effect; inconclusive = small, poorly fitted or top-dose-only effect, or another doubt; inactive = no such curve, though single readings can be large; an effect the other way counts as inactive or inconclusive. Potency is the fitted concentration of half-maximal effect.

SMILES	ATXN viability	TGFb inhibitor	HepG2 tox	HT1080 IDH1KD tx	HT1080-NT tox	ATXN2 expr inh
COc1ccc(-c2csc(NC(=S)NC(=O)c3ccco3)n2)cc1Br	i	-4.3%	-1.5%	16.5%	14.0%	-14.2%
COc1cccc(/C=N/NC(=O)C(=O)N2CCCCCC2)c1O	i	-11.4%	-25.7%	13µM*	?	-33.3%
O=S(=O)(Nc1cccc2cccnc12)c1ccc(S(=O)(=O)N2CCCC2)cc1	i	?	-27.9%	1.26µM*	2µM*	?
COc1cc(C[C@@H]2NCCc3cc(O)c(O)cc32)cc(OC)c1OC	i	/	/	/	/	/
O=C(CSC1CS(=O)(=O)c2cc([N+](=O)[O-])ccc21)NNC(=O)c1ccccc1 (stereo not drawn)	i	?	-72.3%	?	-3.8%	10.9%
COc1ccc(C(C(=O)NC2CCCCC2)N(C(=O)CCl)c2ccc(C)cc2)cc1 (stereo not drawn)	/	?	-39.5%	1.16µM*	0.82µM*	?
CC(C)[C@H](/C=C/C[Si](C)(C)C)[C@H](C)C(O)/C=C/CCCOC(=O)C(C)(C)C (stereo partly drawn)	/	3.7%	-3.0%	/	/	/
CN(C)S(=O)(=O)c1ccc(SCC(=O)Nc2cccc(S(=O)(=O)N3CCCC3)c2)nc1	/	-13.0%	-35.3%	0.0%	1.1%	/
Cc1ccccc1N1C(=O)C(Oc2ccc(Cl)cc2)C1CNCCCOC(C)C (stereo not drawn)	i	?	-10.0%	16.4µM*	16.4µM*	-38.7%
Cc1c(C(=O)N/N=C/c2ccccc2)[nH]c2ccc(Cl)cc12	?	?	-30.7%	14.6µM*	18.4µM*	/
Cc1c(Cl)cccc1NC(=O)c1cc(S(=O)(=O)N2CCCCC2)cn1C	i	-1.6%	-11.5%	/	/	-2.5%
O=S(=O)(NCc1csc(-c2cccs2)n1)c1ccc(Cl)cc1	/	?	-24.4%	1.9%	-0.5%	-11.4%
CC(C)N(Cc1ccccc1)c1ncnc2c1nnn2C	/	-7.8%	-5.5%	/	/	/
COc1ccc(-c2cn[nH]c2-c2ccc(OCc3ccc(F)cc3)cc2O)cc1OC	?	14.1µM*	-30.4%	18.4µM*	-27.9%	?
CCSc1nnc(SCC(=O)NC2CCCCC2)s1	i	-10.4%	2µM*	-6.6%	2.3%	-10.6%
Cc1cc(C)c2cc(CN(CCN3CCCC3)C(=O)Nc3ccc(F)cc3)c(=O)[nH]c2c1	i	?	-37.1%	18.4µM*	?	-20.1%
CCC(=O)Nc1ccccc1-c1nc2ccccc2n(CC(=O)c2ccc(C)c(C)c2)c1=O	/	-4.2%	-2.2%	/	/	/
COc1ccc(NC(=O)C2Cc3c(-c4cccc(C(N)=O)c4)ccnc3O2)cc1 (stereo not drawn)	i	8.1%	-22.4%	14.6µM*	11.6µM*	10.0%
OC(COCC(F)(F)C(F)(F)C(F)(F)C(F)F)Cn1c2ccc(Cl)cc2c2cc(Cl)ccc21 (stereo not drawn)	?	10µM*	-117.4%	?	?	?
OC(c1ccccc1)(c1nc(/C=C/c2ccccc2)cs1)C(F)(F)F (stereo not drawn)	i	22.4µM*	-113.9%	?	?	-35.8%
O=C(N/N=C/c1cc([N+](=O)[O-])ccc1O)c1c[nH]c2ccccc12	i	?	-31.4%	14.6µM*	?	14.1µM*
O=C(c1ccc(S(=O)(=O)Cc2cc(F)ccc2F)c([N+](=O)[O-])c1)N1CCCC1	i	?	0.3%	20.6µM*	?	9.4%
Fc1ccc(-n2ncc3c(Nc4cccc(Cl)c4)ncnc32)cc1	?	?	-97.3%	/	/	?
Cc1cccc(CSC(Nc2ccc(F)cc2)=C(C#N)C#N)c1	i	5.01µM*	-27.5%	-24.4%	?	?
C[C@H](CO)N1C[C@H](C)[C@@H](CN(C)S(=O)(=O)c2cn(C)cn2)Oc2c(NC(=O)Nc3ccc(C(F)(F)F)cc3)cccc2C1=O	i	-15.1%	-7.6%	-2.5%	1.5%	-3.2%
SMILES	ATXN viability	TGFb inhibitor	HepG2 tox	HT1080 IDH1KD tx	HT1080-NT tox	ATXN2 expr inh
COc1ccc(Nc2nc(-c3sc(C)nc3C)cs2)cc1	?	?	-38.2%	3.66µM*	5.17µM*	/
O=C(NNC(=O)c1oc2ccccc2c1-n1cccc1)c1ccco1	?	-1.8%	-2.1%	-3.9%	-2.6%	-9.9%
O=C(c1cccnc1)C1CCCN(Cc2ccc3c(c2)CN(C(=O)c2cccc(Cl)c2)CCO3)C1 (stereo not drawn)	i	/	/	/	/	/
CCOc1ccc(OCC(=O)NCCS(=O)(=O)N2CCN(c3ccccc3F)CC2)cc1	/	-8.8%	-20.8%	/	/	/
COc1ccc(C2C(C#N)=C(N)Oc3c2ccc2cccnc32)cc1OC (stereo not drawn)	i	-19.4%	-20.2%	0.651µM*	?	2.8%
COc1cccc(CC(=O)OCC(=O)NCCc2ccc(F)cc2)c1	i	-1.1%	2.8%	6.3%	0.8%	9.5%
CC(=O)Nc1ccc(S(=O)(=O)NC2=C(N3CCN(C)CC3)C(=O)c3ccccc3C2=O)cc1	14.1µM*	?	-60.8%	0.4%	-7.1%	/
Cc1ccccc1OCc1occc1C(=O)Nc1cccc(-n2cnnn2)c1	i	14.1µM*	-31.5%	?	-29.4%	/
O=C1c2ccccc2NC(c2ccc3c(c2)OCO3)N1Cc1ccco1 (stereo not drawn)	/	-6.4%	-16.8%	/	/	/
CCc1nc2ccc(C(=O)NCCCn3ccnc3)cn2c1N(C)Cc1cc2ccccc2s1	i	4.5%	-16.6%	?	20.6µM*	-19.7%
O=C(Nc1nnc(-c2ccco2)s1)c1ccccc1	i	0.8%	-2.3%	?	-0.7%	-30.6%
CCCN(CCC)c1nc(-c2ccccc2F)nc2ccccc12	i	-21.5%	-11.9%	/	/	-9.8%
N=c1n(CCCOc2ccccc2Cl)c2ccccc2n1CC(N)=O	i	12.6µM*	-188.2%	?	?	?
COc1ccc(C(C(=O)NC2CCCCC2)N(C(=O)CCl)c2cccc(Cl)c2)cc1 (stereo not drawn)	7.08µM*	?	11.2µM*	1.64µM*	9.2µM*	6.31µM*
CC(C)COCc1ccc(O)c2ncccc12	i	10µM*	-49.2%	10.3µM*	20.6µM*	?
CCCCCCCCN1C(=O)[C@H](CC(=O)NCCCC)C[C@@]2(C(=O)OC)CCCCC=C12	28.2µM*	/	/	?	?	-14.6%
